# In ChEMBL document CHEMBL1961873, “Compounds: GSK PKIS; Assays: Nanosyn kinase panel” (2012):
# Assays:
# [1] = target: Leukocyte tyrosine kinase receptor (Homo sapiens) (UniProt P29376); settings: at 1 µM;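 also: each value is the mean inhibition of LTK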
# [2] = target: Tyrosine-protein kinase Lyn (Homo sapiens) (UniProt P07948); settings: at 0.1 µM
# [3] = target: Tyrosine-protein kinase Lyn (Homo sapiens) (UniProt P07948); settings: at 1 µM
# [4] = target: Tyrosine-protein kinase Lyn (Homo sapiens) (UniProt P07948); settings: at 0.1 µM; remark: listed apart in the source
# [5] = target: Tyrosine-protein kinase Lyn (Homo sapiens) (UniProt P07948); settings: at 1 µM; remark: listed apart in the source
# [6] = target: T1, Tyrosine-protein kinase Mer (Homo sapiens) (UniProt Q12866); settings: at 0.1 µM
# T1 sequence (whole entry): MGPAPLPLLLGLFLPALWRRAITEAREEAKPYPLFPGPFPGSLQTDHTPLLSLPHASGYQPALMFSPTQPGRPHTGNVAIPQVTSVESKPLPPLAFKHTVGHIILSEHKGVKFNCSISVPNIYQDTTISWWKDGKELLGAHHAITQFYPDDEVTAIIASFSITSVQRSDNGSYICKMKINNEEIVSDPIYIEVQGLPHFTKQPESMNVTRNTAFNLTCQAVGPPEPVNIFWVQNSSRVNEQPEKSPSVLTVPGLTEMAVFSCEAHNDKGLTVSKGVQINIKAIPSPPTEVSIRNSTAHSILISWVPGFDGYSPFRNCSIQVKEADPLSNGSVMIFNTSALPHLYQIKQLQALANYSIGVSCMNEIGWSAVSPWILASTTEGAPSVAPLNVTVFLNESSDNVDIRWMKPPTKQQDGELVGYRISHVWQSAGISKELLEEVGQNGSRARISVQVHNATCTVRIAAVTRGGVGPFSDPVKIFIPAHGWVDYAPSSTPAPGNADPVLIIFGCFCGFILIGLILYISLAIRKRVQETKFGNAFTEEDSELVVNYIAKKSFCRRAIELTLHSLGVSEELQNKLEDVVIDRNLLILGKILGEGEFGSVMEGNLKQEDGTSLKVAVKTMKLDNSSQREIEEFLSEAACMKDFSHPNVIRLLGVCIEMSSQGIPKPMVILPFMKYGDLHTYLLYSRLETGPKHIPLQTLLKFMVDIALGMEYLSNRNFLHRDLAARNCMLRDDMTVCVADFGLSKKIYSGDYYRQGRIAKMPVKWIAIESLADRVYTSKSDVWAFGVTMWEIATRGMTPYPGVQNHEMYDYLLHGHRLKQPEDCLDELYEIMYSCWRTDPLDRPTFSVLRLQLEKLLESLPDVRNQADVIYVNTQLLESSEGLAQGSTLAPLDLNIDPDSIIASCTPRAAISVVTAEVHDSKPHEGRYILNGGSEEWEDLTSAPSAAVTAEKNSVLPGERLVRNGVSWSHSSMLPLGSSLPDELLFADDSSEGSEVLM
# [7] = target: T1, Tyrosine-protein kinase Mer (Homo sapiens); settings: at 1 µM
# [8] = target: Hepatocyte growth factor receptor (Homo sapiens) (UniProt P08581); settings: at 0.1 µM
# [9] = target: Hepatocyte growth factor receptor (Homo sapiens) (UniProt P08581); settings: at 1 µM
# [10] = target: T2, Muscle, skeletal receptor tyrosine-protein kinase (Homo sapiens) (UniProt O15146); settings: at 0.1 µM;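 also: values are mean inhibition of MuSK from the GSK PKIS kinase screening panel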
# T2 sequence (whole entry): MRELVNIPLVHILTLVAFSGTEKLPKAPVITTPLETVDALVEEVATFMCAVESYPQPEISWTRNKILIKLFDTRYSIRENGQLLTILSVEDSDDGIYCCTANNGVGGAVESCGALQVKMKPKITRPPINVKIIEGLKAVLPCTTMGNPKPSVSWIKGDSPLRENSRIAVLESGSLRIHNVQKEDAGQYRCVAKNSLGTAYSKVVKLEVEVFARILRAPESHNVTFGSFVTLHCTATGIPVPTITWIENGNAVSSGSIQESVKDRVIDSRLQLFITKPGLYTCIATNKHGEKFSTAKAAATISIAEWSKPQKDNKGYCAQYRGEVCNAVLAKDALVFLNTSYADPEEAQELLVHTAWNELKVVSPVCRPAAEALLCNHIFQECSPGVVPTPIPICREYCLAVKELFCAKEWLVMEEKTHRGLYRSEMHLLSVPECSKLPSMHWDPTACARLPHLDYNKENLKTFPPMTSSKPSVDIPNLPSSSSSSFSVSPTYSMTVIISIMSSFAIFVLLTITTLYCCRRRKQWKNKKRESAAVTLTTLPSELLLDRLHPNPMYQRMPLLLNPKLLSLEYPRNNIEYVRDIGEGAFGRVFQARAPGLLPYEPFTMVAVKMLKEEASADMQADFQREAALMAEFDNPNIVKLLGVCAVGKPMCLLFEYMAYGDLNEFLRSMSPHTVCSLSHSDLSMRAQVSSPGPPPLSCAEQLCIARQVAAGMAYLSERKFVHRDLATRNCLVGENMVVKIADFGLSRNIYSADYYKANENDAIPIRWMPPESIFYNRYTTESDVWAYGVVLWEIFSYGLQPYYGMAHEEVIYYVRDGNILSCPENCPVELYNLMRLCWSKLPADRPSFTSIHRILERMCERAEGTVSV
# Chain of Leukocyte tyrosine kinase receptor (Homo sapiens) (P29376 whole entry): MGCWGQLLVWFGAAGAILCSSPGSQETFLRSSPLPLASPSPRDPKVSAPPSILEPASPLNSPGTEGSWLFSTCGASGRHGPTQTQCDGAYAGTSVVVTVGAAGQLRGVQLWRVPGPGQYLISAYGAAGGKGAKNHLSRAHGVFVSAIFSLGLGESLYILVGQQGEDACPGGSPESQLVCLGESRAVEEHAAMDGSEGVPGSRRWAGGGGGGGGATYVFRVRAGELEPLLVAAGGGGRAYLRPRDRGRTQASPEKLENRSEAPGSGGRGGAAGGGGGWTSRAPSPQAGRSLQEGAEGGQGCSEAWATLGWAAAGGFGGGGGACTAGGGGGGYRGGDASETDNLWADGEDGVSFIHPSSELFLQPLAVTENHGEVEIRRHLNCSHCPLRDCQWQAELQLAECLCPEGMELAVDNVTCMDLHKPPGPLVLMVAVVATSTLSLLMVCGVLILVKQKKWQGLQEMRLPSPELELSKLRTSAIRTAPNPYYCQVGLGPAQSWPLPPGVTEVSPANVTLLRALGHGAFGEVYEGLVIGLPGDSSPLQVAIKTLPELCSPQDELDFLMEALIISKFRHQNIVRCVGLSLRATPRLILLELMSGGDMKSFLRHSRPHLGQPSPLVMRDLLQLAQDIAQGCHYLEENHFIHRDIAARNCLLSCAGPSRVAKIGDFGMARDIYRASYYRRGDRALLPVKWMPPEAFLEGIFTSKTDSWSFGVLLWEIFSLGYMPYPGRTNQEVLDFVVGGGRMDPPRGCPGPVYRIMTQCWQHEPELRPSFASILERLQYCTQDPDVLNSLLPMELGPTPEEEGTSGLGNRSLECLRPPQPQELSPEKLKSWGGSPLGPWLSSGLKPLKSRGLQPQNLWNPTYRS
# Chain of Tyrosine-protein kinase Lyn (Homo sapiens) (P07948 2-512 limits assumed): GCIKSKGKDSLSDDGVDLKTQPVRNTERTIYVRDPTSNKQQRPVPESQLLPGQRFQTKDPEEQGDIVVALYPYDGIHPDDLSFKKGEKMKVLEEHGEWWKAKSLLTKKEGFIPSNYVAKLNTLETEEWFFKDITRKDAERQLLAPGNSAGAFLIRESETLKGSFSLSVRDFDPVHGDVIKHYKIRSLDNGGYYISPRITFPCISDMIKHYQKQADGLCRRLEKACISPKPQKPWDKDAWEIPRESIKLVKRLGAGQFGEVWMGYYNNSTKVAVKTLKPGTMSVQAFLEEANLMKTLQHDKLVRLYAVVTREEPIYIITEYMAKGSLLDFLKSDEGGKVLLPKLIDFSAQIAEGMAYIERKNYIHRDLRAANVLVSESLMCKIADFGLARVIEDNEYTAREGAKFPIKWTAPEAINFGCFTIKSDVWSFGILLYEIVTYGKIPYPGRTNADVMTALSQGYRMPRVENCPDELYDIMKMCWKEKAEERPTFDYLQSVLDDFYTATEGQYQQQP
# Chain of Hepatocyte growth factor receptor (Homo sapiens) (P08581 whole entry): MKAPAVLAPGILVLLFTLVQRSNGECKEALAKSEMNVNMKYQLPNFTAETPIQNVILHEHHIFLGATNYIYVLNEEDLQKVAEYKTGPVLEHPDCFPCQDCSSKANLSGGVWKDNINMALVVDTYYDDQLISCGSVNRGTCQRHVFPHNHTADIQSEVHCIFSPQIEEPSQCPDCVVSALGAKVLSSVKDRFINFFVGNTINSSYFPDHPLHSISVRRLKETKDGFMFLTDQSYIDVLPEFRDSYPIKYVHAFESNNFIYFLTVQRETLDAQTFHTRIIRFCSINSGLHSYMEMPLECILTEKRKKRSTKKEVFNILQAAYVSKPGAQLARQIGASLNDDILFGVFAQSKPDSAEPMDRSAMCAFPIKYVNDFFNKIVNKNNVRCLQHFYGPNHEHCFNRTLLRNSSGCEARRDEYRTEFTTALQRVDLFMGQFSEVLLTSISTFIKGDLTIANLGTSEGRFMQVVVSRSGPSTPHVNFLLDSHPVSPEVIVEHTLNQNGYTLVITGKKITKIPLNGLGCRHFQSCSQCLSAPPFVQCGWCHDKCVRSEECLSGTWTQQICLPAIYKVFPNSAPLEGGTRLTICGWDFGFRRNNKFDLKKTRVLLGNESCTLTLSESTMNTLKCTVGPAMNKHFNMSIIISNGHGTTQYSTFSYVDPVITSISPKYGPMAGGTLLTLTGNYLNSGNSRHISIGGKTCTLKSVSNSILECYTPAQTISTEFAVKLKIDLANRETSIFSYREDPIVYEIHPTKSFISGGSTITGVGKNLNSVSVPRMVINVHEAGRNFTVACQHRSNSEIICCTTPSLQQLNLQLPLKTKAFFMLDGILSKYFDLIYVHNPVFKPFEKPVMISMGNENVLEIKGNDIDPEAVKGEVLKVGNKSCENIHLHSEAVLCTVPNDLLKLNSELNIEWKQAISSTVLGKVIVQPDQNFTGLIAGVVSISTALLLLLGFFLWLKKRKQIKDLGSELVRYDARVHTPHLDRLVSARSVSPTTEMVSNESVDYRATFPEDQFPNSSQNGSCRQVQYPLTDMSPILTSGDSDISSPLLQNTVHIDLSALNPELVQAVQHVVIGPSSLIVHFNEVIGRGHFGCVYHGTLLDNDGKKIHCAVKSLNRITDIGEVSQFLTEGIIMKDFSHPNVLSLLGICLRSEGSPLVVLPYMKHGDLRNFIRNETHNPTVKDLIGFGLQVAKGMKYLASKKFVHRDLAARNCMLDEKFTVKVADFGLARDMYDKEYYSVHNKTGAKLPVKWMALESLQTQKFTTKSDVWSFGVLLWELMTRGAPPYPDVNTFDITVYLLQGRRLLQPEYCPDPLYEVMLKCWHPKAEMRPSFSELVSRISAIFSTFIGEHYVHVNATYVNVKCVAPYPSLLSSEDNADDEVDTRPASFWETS
SMILES,inhibition [1] [%],inhibition [2] [%],inhibition [3] [%],inhibition [4] [%],inhibition [5] [%],inhibition [6] [%],inhibition [7] [%],inhibition [8] [%],inhibition [9] [%],inhibition [10] [%]
CCc1nccc2c1nc(-c1nonc1N)n2CC,6.1,3.82,6.26,1.19,2.71,-0.98,0.92,2.04,2.39,1.31
C/C(Nc1ccc(S(N)(=O)=O)cc1)=C1/C(=O)Nc2ccccc21,9.41,1.53,8.14,0.71,6.94,0.6,9.21,3.68,9.39,3.8
COc1cc(Nc2ncc3c(C)nc(-c4cccc(Oc5ccccc5)c4)n3n2)cc(OC)c1OC,3.54,3.39,4.7,1.89,3.75,1.36,1.57,1.11,-0.18,1.49
Cc1ccc(C(=O)NC(C)C)cc1-c1ccc(C(=O)NCC2CC2)cc1,-1.83,-2.52,-1.28,-1.84,-0.78,-1.23,-0.29,-2.98,-5.28,-2.44
COc1cc2ncn(-c3cc(OCc4cccs4)c(C(N)=O)s3)c2cc1OC,7.14,4.29,22.6,2.41,19.3,3.4,10.7,8.19,13.4,4.86
CN(C)CCOc1ccc(-c2cc(-c3ccc4c(c3)CCC4=NO)c(-c3ccncc3)o2)cc1,-0.32,0.86,4.14,0.71,3.2,,4.1,12.9,5.81,-0.04
NS(=O)(=O)c1ccc(Nc2cc(-c3ccc(O)c(F)c3)n[nH]2)cc1,0.7,2.66,20,0.57,17.4,1.99,13.4,0.07,-2.91,5.85
COc1cc2ncn(-c3cc(OCc4ccccc4C(F)(F)F)c(C(C)=O)s3)c2cc1OC,3.33,3.36,6.9,4.22,6.9,-0.14,4.1,1.74,13.5,2.48
Nc1nccc(-c2c(-c3ccc(F)cc3)ncn2C2CCC(O)CC2)n1 (centres undefined),0.8,3.13,23.6,1.4,18,1.22,7.13,0.14,3.65,0.79
Cc1ccc(NC(=O)c2ccoc2)cc1-c1ccc(C(=O)NCC2CC2)cc1,3.16,3.73,3.68,3.72,4.12,1.1,1.81,11.4,0.85,0.54
Fc1ccc(-c2ncn(C3CCNCC3)c2-c2ccnc(Oc3ccc4c(c3)OCO4)n2)cc1,8.02,5.3,7.55,3.33,5.4,2.7,5.24,2.27,7.4,5.07
c1ccc(-c2n[nH]cc2-c2ccnc(-c3ccc(OCCN4CCOCC4)cc3)c2)nc1,-0.95,1.31,10.2,1.54,7.34,5.12,5.39,7.49,5.59,6.97
O=C(Nc1n[nH]c2nc(-c3ccco3)ccc12)C1CC1,1.2,2.83,4.01,1.47,3.2,2.01,1.71,4.66,5.26,5.75
N#Cc1ccc(Oc2nccc(-c3c(-c4ccc(F)cc4)ncn3C3CCNCC3)n2)cc1,5.69,5.36,7.26,3.37,4.34,2.29,2.26,3.69,6.49,1.86
COc1ccc(C2=C(N3CCc4ccccc43)C(=O)NC2=O)cc1,5.38,6.92,6.95,5.2,5.98,1.96,1.78,6.5,7.87,2.97
CNC(=O)c1cncc(/C=C/c2c(C)cccc2C)c1,-0.39,22.1,72.4,17.6,67.8,-0.47,3.56,-0.92,1.41,3.8
Fc1ccc(-c2ncn(C3CCNCC3)c2-c2ccnc(Oc3ccc(F)c(F)c3)n2)cc1,2.29,3.84,3.75,2.34,2.48,1.13,1.39,7.87,4.17,2.92

SMILES,inhibition [1] [%],inhibition [2] [%],inhibition [3] [%],inhibition [4] [%],inhibition [5] [%],inhibition [6] [%],inhibition [7] [%],inhibition [8] [%],inhibition [9] [%],inhibition [10] [%]
CCN(CC)Cc1ccc(Nc2nccc(-c3cnn4ncccc34)n2)cc1,9.98,3.53,11.8,2.02,9.31,2.93,9.85,7.6,10.4,6.42
COc1ccc2cc(-c3c(-c4ccncc4)nc(-c4ccc([S+](C)[O-])cc4C)n3C)ccc2c1 (centres undefined),2.92,2,21.4,0.52,16.8,0.82,9.89,-1.42,3.32,0.94
O=C(Nc1ccc(Oc2ccc3[nH]c(NC(=O)c4ccccc4)nc3c2)cc1)Nc1cc(C(F)(F)F)ccc1F,3.76,5.73,27.5,3.48,23.4,1.3,3.74,4.39,19.2,13.9
Fc1ccc(-c2nc3n(c2-c2ccncc2)CCS3)cc1,2.85,3.56,7.36,1.97,4.29,1.16,3.24,8.26,5.29,2.08
CN(C)c1ccc2c(c1)/C(=C/Nc1ccc(S(N)(=O)=O)cc1)C(=O)N2,2.8,3.6,22.4,2.71,17.4,1.88,10.8,-0.65,4.48,8.66
Fc1ccc(-c2ncn(C3CCNCC3)c2-c2ccnc(Oc3ccc(Oc4ccccc4)cc3)n2)cc1,4.33,3.46,5.25,1.56,2.92,1.43,10.6,9.38,0.02,2.43
CN(C)CCCNc1nccc(-c2c(-c3ccc(F)cc3)nn3cc(C(F)(F)F)ccc23)n1,1.19,1.87,6.57,0.99,5.88,1.56,5.87,3.45,10.6,10.1
CS(=O)(=O)CCNCc1ccc(-c2ccc3ncnc(Nc4ccc(OCc5ccccc5)c(Br)c4)c3c2)o1,4.86,4.6,7.84,2.75,5.83,2.91,13.9,1.81,6.53,1.27
O=C(Nc1n[nH]c2nc(-c3ccc(O)cc3)c(Br)cc12)C1CC1,91.6,9.57,16.2,6.94,13,1.7,8.16,4.98,10.9,4.48
COc1ccc2cc(-c3c(-c4ccncc4)nc(-c4ccc(S(C)(=O)=O)cc4C)n3C)ccc2c1,5.96,6.65,22.3,3.79,16.7,2.19,9.48,2.55,4.21,3.24
NC(=O)c1cc(-c2ccncc2)cc(-c2ccccc2)c1N,6.16,11.7,48.8,10,43,1.28,3.16,0.99,3.43,2.46
CCC(=O)Nc1ccc(C)c(-c2ccc(C(=O)NCC3CC3)cc2)c1,3.92,4.52,5.05,1.69,2.75,2.88,4.95,6.02,4.29,1.96
O=C(NCC1CC1)c1ccc(-c2cccc(C(=O)NC3CC3)c2)cc1,-0.6,0.78,1.7,0.33,2.4,0.92,3.13,5.94,-2.79,6.72
CCc1cccc(CC)c1/C=C/c1cncc(C(=O)NC)c1,0.4,3.99,5.8,1.75,4.91,-0.22,4.08,-0.26,1.69,3.82
COc1cc2ncn(-c3cc(OCCc4ccccc4)c(C(N)=O)s3)c2cc1OC,1.98,1.83,9.45,0.79,7.19,2.54,6.75,1.96,5.5,2.9
NS(=O)(=O)c1ccc(N/N=C2\C(=O)Nc3ccc(C(=O)NCCCn4ccnc4)cc32)cc1,7.11,6.54,16.1,4.32,12.4,1.34,6.35,2.76,12,4.66
CN1CCN(CCCNc2nc3ccc(Oc4ccc(NC(=O)Nc5cc(C(F)(F)F)ccc5F)cc4)cc3[nH]2)CC1,-0.03,1.76,13.2,0.61,9.37,2.04,6.67,5.66,8.95,15
